In assay [1] the target is T1, Mitogen-activated protein kinase 12 (Homo sapiens) (UniProt P53778).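 Also: values are averaged p38gamma kinase inhibition readings, compounds tested at 1 µM.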
T1 sequence (whole entry): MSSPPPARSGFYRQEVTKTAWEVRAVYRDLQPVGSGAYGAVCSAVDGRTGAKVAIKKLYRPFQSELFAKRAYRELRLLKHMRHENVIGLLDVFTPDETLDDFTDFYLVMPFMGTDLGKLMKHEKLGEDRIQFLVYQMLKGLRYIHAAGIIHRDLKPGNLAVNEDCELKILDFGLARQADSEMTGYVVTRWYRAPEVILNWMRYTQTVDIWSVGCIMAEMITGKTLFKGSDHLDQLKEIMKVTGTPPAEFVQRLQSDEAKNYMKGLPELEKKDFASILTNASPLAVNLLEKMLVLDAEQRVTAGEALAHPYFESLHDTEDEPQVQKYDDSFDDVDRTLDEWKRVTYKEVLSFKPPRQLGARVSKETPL
The following applies: at 1 µM.

In assay [2] the target is SRSF protein kinase 1 (Homo sapiens) (UniProt Q96SB4). The following applies: at 0.1 µM.
Sequence of SRSF protein kinase 1 (Homo sapiens) (Q96SB4 whole entry): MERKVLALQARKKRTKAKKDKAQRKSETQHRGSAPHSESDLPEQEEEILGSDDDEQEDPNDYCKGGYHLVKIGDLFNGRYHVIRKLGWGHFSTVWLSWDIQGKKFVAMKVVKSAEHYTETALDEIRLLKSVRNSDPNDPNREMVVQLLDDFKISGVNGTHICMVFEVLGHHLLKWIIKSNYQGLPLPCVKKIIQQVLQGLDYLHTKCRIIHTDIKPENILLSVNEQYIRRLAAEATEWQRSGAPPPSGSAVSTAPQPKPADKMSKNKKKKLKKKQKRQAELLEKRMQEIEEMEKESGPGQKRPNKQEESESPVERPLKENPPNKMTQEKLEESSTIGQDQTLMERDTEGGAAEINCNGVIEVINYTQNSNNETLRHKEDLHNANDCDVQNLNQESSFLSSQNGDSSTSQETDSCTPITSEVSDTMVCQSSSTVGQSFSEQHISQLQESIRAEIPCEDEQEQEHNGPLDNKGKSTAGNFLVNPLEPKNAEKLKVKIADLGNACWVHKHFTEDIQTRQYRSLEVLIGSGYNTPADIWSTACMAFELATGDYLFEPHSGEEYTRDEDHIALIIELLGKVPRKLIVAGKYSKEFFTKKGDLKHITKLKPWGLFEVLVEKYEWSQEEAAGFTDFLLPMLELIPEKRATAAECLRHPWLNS
Assay [3] shares this target. The following applies: at 1 µM.
The target in assay [4] is Phosphatidylinositol 4,5-bisphosphate 3-kinase catalytic subunit alpha isoform (Homo sapiens) (UniProt P42336). To be noted: at 0.1 µM.
Sequence of Phosphatidylinositol 4,5-bisphosphate 3-kinase catalytic subunit alpha isoform (Homo sapiens) (P42336 whole entry, canonical isoform): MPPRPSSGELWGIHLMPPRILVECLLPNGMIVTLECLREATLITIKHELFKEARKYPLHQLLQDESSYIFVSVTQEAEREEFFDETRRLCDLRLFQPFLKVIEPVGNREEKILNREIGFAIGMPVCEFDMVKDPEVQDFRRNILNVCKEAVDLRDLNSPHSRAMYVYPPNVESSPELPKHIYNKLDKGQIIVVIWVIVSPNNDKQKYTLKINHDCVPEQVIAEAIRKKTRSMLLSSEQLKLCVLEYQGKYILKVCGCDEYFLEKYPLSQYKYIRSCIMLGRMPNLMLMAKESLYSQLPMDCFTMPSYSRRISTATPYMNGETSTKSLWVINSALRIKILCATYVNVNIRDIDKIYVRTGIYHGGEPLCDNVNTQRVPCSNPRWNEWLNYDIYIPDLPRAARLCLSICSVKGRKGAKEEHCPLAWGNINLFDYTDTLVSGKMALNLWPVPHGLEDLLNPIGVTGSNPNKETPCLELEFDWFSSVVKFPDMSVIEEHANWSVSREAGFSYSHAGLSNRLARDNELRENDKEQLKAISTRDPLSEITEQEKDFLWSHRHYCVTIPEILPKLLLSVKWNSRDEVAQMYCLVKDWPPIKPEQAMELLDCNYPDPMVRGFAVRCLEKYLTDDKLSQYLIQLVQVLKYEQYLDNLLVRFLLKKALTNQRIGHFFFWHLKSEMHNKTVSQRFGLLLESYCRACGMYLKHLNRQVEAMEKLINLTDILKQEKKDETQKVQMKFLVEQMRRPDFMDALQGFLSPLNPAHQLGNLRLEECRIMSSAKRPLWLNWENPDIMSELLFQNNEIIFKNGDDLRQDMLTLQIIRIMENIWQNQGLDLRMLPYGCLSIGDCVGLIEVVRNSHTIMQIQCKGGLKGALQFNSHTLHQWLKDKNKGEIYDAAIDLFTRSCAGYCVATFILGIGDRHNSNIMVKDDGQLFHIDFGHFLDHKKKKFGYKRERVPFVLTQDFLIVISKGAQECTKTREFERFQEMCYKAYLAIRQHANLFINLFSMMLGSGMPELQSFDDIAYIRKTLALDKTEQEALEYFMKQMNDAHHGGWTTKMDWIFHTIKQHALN
For assay [5] the target is unchanged. The following applies: at 1 µM.
Assay [6] deals with T2, Phosphatidylinositol 4,5-bisphosphate 3-kinase catalytic subunit delta isoform (Homo sapiens) (UniProt O00329).
T2 sequence (whole entry): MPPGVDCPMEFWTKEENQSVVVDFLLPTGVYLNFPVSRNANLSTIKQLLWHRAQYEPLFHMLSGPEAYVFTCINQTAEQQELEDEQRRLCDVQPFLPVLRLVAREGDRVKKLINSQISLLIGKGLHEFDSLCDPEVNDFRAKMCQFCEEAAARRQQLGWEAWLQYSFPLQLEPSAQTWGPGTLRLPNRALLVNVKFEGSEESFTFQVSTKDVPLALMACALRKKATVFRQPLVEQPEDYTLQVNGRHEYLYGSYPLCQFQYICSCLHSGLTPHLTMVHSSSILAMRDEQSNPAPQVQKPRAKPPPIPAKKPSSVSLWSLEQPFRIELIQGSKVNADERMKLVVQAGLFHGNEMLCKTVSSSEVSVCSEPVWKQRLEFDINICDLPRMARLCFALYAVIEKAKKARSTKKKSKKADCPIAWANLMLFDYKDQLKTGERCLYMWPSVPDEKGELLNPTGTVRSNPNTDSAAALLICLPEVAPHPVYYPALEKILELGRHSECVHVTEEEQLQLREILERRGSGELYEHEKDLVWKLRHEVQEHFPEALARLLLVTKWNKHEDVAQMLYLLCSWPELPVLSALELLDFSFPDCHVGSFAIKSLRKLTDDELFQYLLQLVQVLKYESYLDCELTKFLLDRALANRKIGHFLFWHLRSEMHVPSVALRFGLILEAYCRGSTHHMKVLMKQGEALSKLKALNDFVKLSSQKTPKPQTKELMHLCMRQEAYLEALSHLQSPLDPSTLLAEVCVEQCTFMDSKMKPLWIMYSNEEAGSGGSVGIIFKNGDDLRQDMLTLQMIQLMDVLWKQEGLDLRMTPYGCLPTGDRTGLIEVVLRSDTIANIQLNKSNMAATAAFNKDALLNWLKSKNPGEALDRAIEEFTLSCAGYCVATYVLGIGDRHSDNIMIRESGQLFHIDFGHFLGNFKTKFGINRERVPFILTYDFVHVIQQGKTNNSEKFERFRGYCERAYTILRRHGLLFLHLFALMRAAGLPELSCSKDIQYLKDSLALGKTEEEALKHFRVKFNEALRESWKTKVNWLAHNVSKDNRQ
To be noted: at 0.1 µM.

In assay [7] the target is T2, Phosphatidylinositol 4,5-bisphosphate 3-kinase catalytic subunit delta isoform (Homo sapiens). To be noted: at 1 µM.
Assay [8] concerns the target Phosphatidylinositol 4-kinase beta (Homo sapiens) (UniProt Q9UBF8). The following applies: at 0.1 µM.
Assay [9] shares this target. To be noted: at 1 µM.
Assay [10] addresses Sphingosine kinase 1 (Homo sapiens) (UniProt Q9NYA1). The following applies: at 0.1 µM.
The target is the same in assay [11]. The following applies: at 1 µM.
The target in assay [12] is T3, Sphingosine kinase 2 (Homo sapiens) (UniProt Q9NRA0).
T3 sequence (whole entry): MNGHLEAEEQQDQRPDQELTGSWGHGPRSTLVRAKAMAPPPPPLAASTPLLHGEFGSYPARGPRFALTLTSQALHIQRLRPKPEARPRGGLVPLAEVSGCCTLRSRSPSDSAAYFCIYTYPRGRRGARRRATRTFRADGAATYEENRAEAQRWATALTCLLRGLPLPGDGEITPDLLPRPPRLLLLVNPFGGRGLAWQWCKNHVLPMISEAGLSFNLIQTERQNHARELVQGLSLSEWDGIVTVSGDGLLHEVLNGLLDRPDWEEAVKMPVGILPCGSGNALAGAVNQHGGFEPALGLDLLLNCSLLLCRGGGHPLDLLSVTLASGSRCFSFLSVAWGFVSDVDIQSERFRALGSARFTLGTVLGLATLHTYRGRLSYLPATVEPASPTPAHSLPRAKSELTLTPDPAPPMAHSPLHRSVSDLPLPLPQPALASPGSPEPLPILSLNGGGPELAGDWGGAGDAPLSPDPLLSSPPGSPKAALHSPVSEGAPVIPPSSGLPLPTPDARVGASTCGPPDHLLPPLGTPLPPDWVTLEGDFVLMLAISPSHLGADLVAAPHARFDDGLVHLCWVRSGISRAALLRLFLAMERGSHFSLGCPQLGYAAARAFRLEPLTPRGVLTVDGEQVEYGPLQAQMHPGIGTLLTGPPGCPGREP
To be noted: at 0.1 µM.

Assay [13] addresses T3, Sphingosine kinase 2 (Homo sapiens). The following applies: at 1 µM.
In assay [14] the target is Casein kinase II subunit alpha (Homo sapiens) (UniProt P68400). To be noted: at 0.1 µM.
Sequence of Casein kinase II subunit alpha (Homo sapiens) (P68400 whole entry, looked up): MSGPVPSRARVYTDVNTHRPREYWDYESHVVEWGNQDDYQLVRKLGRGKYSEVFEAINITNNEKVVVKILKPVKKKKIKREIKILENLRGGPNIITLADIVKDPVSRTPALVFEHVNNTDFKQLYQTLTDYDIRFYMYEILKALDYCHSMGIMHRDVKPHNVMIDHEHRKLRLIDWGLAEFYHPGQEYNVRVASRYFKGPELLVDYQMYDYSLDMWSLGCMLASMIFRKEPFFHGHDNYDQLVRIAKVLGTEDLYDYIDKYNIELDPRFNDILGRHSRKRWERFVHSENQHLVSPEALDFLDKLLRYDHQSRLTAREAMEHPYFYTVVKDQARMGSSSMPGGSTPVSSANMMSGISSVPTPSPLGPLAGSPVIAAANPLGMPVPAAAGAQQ
Assay [15] shares this target. The following applies: at 1 µM.
Assay [16] addresses T4, Inhibitor of nuclear factor kappa-B kinase subunit alpha (Homo sapiens) (UniProt O15111).
T4 sequence (whole entry): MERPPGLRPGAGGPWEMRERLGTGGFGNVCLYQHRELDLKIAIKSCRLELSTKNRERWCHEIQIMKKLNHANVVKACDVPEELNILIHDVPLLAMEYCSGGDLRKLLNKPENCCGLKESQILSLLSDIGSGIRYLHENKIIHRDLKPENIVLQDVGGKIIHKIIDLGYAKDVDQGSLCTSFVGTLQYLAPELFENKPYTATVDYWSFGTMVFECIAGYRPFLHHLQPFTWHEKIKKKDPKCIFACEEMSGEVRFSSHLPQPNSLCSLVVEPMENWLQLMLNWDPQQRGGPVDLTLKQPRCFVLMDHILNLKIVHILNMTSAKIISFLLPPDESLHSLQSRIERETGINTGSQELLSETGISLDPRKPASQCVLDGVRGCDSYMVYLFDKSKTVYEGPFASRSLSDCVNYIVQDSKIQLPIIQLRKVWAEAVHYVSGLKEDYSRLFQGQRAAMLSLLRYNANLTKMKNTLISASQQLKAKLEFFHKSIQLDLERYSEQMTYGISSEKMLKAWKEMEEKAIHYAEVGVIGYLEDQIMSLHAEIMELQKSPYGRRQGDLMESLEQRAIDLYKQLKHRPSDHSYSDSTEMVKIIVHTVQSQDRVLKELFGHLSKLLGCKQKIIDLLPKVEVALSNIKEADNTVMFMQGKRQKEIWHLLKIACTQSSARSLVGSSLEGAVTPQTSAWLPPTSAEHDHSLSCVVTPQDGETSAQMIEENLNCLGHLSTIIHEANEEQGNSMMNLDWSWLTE
To be noted: at 0.1 µM.

The target of assay [17] is T4, Inhibitor of nuclear factor kappa-B kinase subunit alpha (Homo sapiens). To be noted: at 1 µM.
Assay [18] concerns the target T5, Inhibitor of nuclear factor kappa-B kinase subunit beta (Homo sapiens) (UniProt O14920).
T5 sequence (whole entry): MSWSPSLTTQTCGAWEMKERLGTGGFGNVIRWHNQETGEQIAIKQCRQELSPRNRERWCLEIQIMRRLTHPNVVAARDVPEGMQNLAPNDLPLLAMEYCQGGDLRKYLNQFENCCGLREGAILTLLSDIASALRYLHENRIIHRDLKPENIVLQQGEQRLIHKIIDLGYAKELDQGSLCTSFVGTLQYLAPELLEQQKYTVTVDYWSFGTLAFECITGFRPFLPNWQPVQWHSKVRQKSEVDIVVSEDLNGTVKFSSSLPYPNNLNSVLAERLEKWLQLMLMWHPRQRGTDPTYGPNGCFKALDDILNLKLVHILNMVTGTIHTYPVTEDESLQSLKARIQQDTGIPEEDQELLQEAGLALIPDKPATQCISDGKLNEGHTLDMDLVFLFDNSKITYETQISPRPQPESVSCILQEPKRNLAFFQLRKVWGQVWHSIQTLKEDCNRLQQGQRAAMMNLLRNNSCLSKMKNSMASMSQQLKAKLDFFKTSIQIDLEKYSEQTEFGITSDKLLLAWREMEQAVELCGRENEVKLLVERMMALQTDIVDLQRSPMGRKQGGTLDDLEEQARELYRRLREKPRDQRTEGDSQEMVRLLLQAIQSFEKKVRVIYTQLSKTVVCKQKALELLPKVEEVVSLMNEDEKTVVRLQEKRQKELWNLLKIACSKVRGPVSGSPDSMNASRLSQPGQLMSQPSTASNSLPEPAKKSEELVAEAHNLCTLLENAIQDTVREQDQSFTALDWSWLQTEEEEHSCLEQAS
The following applies: at 0.1 µM.

Assay [19] deals with T5, Inhibitor of nuclear factor kappa-B kinase subunit beta (Homo sapiens). The following applies: at 1 µM.
Assay [20] has as its target T6, Inhibitor of nuclear factor kappa-B kinase subunit epsilon (Homo sapiens) (UniProt Q14164).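 Also: mean inhibition of IKKε reported, from the GSK PKIS dataset.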
T6 sequence (whole entry): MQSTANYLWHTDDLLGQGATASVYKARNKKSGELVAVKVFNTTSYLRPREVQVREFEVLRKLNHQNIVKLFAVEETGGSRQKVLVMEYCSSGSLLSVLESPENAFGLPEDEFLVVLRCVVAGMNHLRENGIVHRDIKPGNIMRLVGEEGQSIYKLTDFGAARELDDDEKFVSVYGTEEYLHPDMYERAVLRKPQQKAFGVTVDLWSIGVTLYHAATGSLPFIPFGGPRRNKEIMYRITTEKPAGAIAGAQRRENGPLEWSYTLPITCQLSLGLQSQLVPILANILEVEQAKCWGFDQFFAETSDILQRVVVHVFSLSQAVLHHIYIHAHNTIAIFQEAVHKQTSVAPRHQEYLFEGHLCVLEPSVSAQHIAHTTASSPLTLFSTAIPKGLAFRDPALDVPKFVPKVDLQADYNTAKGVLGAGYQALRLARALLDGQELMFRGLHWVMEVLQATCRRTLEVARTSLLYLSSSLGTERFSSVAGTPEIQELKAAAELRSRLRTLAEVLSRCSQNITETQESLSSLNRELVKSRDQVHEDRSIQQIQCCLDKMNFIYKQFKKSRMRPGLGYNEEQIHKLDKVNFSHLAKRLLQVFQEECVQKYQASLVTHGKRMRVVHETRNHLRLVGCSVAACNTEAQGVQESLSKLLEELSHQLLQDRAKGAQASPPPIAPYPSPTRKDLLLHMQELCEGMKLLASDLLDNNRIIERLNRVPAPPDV
The following applies: at 0.1 µM.

Sequence of Phosphatidylinositol 4-kinase beta (Homo sapiens) (Q9UBF8 2-816 limits assumed): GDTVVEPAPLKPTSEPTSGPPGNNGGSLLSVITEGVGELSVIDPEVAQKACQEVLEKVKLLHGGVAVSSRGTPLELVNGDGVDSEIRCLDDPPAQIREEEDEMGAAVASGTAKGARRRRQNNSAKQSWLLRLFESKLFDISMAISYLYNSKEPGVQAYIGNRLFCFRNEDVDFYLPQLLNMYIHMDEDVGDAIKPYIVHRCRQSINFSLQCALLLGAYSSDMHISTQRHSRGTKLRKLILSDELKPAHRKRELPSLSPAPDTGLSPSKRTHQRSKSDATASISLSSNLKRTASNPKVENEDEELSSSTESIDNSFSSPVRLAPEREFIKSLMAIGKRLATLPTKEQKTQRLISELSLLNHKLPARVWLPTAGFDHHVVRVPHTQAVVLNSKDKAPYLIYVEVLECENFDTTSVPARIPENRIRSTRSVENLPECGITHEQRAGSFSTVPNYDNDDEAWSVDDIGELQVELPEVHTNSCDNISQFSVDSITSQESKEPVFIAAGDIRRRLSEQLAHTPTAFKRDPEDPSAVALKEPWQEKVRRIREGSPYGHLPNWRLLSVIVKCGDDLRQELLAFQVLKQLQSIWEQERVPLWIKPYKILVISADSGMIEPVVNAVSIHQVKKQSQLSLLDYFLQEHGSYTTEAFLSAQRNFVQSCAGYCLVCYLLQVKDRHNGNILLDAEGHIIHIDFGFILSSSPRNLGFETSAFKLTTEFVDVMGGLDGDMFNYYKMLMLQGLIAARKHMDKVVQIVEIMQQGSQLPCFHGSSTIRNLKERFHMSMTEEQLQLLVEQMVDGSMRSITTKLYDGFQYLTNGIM
Sequence of Sphingosine kinase 1 (Homo sapiens) (Q9NYA1 whole entry): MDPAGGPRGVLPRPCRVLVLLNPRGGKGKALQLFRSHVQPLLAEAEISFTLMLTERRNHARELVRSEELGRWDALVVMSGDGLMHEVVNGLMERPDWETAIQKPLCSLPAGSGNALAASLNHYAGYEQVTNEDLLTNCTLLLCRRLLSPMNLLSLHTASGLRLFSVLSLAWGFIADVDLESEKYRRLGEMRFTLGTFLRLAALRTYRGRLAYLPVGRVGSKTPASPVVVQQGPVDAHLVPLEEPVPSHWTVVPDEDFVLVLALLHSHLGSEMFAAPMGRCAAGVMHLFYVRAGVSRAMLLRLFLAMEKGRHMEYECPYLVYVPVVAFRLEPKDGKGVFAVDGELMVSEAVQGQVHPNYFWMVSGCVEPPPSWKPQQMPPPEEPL

What is called inhibition is the drop in the measured response relative to a control, in per cent. With `N#Cc1c(NC(=O)c2cccc3ccccc23)sc2c1CCCC2`, the inhibition is 2.56% in assay [1]; -2.33% in assay [2]; -3.29% in assay [3]; 1.58% in [4]; 4.62% in assay [5]; 2.32% in assay [6]. Also, the inhibition is 4.96% in assay [7]; -2.84% in [8]; -0.74% in [9]; -0.7% in assay [10]; -0.69% in assay [11]; 1.73% in assay [12]. Further, the inhibition in assay [13] is 0.03%; in [14] it was 1.53%; in assay [15], -0.03%; in [16] it was 5.48%; in assay [17], 6.29%; in assay [18], 3.31%. Moreover, the inhibition in assay [19] worked out at 2.19%; in assay [20] it was 4.91%.

As for `CCn1c(-c2nonc2N)nc2c(N3CCCC3)nccc21`, the inhibition was -1.61% in assay [1]; 0.36% in assay [2]; 0.58% in assay [3]; -1.75% in [4]; -0.26% in [5]; 0.19% in [6]. Further, the inhibition in assay [7] was 0.29%; in [8] it was -6.46%; in assay [9], -2.5%; in [10], 2.26%; in assay [11], -1.44%; in assay [12], 0.74%. The inhibition in assay [13] was -0.77%; in [14], -0.14%; in assay [15] it was -0.49%; in assay [16] it was 8.52%; in assay [17], 5.88%; in assay [18] it was 0.45%. Moreover, the inhibition is -0.76% in assay [19] and -2.71% in assay [20].

For the compound `CCn1c(-c2nonc2N)nc2c(C#CC(C)(C)O)nc(OC[C@@H](N)c3ccccc3)cc21`, the inhibition in assay [1] is -0.24%; in [2], 0.57%; in assay [3] it was -0.56%; in [4], -3.76%; in assay [5] it was -3.41%; in assay [6], -2.59%. The inhibition in assay [7] is -3.08%; in [8] it was 0.16%; in assay [9], 2.95%; in assay [10], 0.21%; in assay [11] it was 2.57%; in assay [12], -1.25%. The inhibition in assay [13] is -2.35%; in assay [14], 0.95%; in assay [15] it was 1.36%; in assay [16], 4.77%; in assay [17], 2.26%; in [18], -2.58%. Also, the inhibition is -1.93% in assay [19] and 0.47% in assay [20].

For the origin of these results see ChEMBL document CHEMBL1961873, “Compounds: GSK PKIS; Assays: Nanosyn kinase panel” (2012).
